According to the supplement of paper PMC3334620:
Whole data set: some 33,000 sequences, median “E-score (-0.5 to 0.5)” near -0.016, cut for the highest 2% near 0.31. The sample as a whole holds a higher share of the highest values than the screen did.

Target: Cst6 (UniProt P40535)
Test: PBM E-score (8-mer binding enrichment) (E-score (-0.5 to 0.5)); higher = stronger / more preferred TF binding
Settings: protein concentration: 200 nM; construct: GST-DNA-binding domain
In short: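 Using PURExpress in vitro transcription/translation, GST-tagged yeast transcription factors were made in full-length or DNA-binding-domain form. These were applied at about 100-200 nM to double-stranded universal all-10-mer Agilent arrays, and bound protein was detected with fluorescent anti-GST. Scans were normalised with masliner before the Universal PBM Analysis Suite assigned E-scores to ungapped eight-base words pooled with their reverse complements.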

Sequence of UniProt P40535 (P40535 whole entry): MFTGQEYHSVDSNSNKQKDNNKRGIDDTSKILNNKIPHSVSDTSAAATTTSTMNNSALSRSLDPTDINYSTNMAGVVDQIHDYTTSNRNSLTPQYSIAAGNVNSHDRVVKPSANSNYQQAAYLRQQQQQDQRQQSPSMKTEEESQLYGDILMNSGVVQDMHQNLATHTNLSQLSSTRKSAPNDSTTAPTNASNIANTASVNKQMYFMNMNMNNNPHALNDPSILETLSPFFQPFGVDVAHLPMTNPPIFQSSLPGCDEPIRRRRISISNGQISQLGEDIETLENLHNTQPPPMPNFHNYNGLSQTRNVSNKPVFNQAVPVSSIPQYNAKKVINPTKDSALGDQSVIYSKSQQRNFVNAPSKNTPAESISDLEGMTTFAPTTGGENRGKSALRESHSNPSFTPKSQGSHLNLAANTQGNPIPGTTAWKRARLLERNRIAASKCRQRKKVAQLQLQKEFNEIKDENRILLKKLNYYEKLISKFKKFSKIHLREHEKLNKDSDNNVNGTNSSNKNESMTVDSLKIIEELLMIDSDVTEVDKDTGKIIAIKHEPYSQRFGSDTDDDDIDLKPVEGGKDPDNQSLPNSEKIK

Sequence | PBM E-score
ACAGGCCA | -0.202
AGCAGCTC | -0.28
ACGACGCA | 0.145
CGCTGACA | 0.166
CCACGTCC | -0.214
AACGCCGG | -0.138
AGTCACCC | 0.117
ATAACGAA | 0.217
GGTAGGCA | -0.184
AACGTAAA | 0.274
CTTCCTGA | 0.112
GGACGTCC | -0.128
CAACGTTC | -0.13
TTACGCAA | 0.438
ATAGAAGG | -0.208
CTTCCATC | -0.0839
ACAGTGAA | 0.146
CATGAGGG | -0.142
AACTGCCT | 0.129
TGACCTCA | 0.45
CTAATATA | 0.302
GTTGGACA | -0.0168
GGACCTAA | -0.105
ACGCTGGC | -0.207
AACGTATA | 0.215

Sequence | PBM E-score
CACCTCGA | 0.119
CGCCTCAC | 0.135
AGTGAACC | -0.0808
TCATTGCA | 0.321
GACCTAAC | 0.0894
ATGCCGTG | 0.283
ATGATGTA | 0.462
AAGGCACT | -0.0255
AAGAACAA | 0.327
GTCGTCAA | 0.147
AATAATGT | 0.181
AAAAAAAG | 0.211
GATGGCCC | -0.106
AAGACGGA | 0.00374
CCATATAA | 0.105
CCGTAAAG | 0.00566
GCAGCCCC | -0.349
CTGAAACA | -0.0169
AACAAGTT | 0.0438
GCAGTTCA | 0.0321
AATATAAA | 0.331
AACTGCTC | -0.0302
ATAAGAAC | 0.248
AAACGCCG | 0.36
ACGACGTC | 0.218

Sequence | PBM E-score
AACACCCA | -0.246
ATTTTATA | 0.321
CGTGCGGC | 0.321
TATATAAA | 0.298
CATAATAA | 0.267
AATTATTC | 0.219
CACACAAA | 0.165
CGGCGTCC | 0.113
CGTCATGC | 0.472
ACCGCAAC | 0.0509
TATACCGA | 0.00086
TCGCCTAA | -0.0175
CTCACCAA | 0.102
GCGGCAGC | -0.104
CAACACCC | -0.142
GTTATAAA | 0.269
AGTCATCA | 0.0814
CGTATTTA | 0.358
CAATATAC | -0.0952
AACCGTCA | 0.174
CTTGCGTC | 0.249
AATTAATT | 0.311
ATGATGAC | 0.378
TGAAGTCA | 0.372
CTTGCGGC | -0.0317

Sequence | PBM E-score
CCGGGCGC | -0.213
GTCAATGA | 0.235
AAATAATG | 0.312
GAGTTGGA | -0.0506
CGACGACA | -0.054
ACACGTCA | 0.481
GATGACCA | 0.101
AACGTCCC | -0.173
AGATGATG | 0.346
GCGCGCGC | 0.345
CAAGGATC | -0.012
AATACGTC | 0.323
ACTGACGG | 0.105
AGACGTCG | -0.103
ACATCACG | 0.303
ACGAACAC | 0.138
TCATTACA | 0.368
CGCCGAGC | 0.0842
CCGTCCCC | -0.289
AATTATCG | 0.316
CTCACGTA | -0.00865
AGTATGGG | -0.162
CAGCCAAC | -0.13
CCTAATGC | -0.0866
GTGTATGA | 0.186

Sequence | PBM E-score
AAGCTTGA | -0.0535
CATTTAAA | 0.279
CGGCTGGC | -0.28
GATACGGA | 0.111
GAAAAAAA | 0.258
ACTAGCCC | -0.0733
CTCATGCA | 0.00428
GGGCTGGA | -0.295
ACATCGGC | -0.0191
AATAAGAT | 0.232
CGTCATGA | 0.461
AGAATGAC | 0.354
CGTTCTTC | 0.151
CATAGTTC | 0.0666
GAGATCGA | 0.0615
ATATGTCG | 0.185
AATCATGT | 0.139
ACATTTCC | 0.13
ATCAGACA | -0.00162
GCACGTAC | -0.00487
ATCGCTGG | -0.217
ATCATGAA | 0.17
AGCTACTC | -0.274
ACGCGTCT | -0.0602
ACACTTAA | 0.105

Sequence | PBM E-score
CCGGTGAC | 0.335
GGACGAAA | 0.0732
AGTCCCTG | -0.223
CACGTCAA | 0.366
AAGTGAAA | 0.193
AGGACGTG | -0.088
AGATTACT | 0.144
GGTGGAGA | -0.338
GCACGGCA | 0.353
AGCGTCAC | 0.332
CAAAGCGA | -0.0448
CAATAAAA | 0.165
GCTAACCC | -0.223
ATGTCAAT | 0.26
ATACAGGC | -0.121
CGAGGCGC | 0.188
ATACATAT | 0.337
CGGCCTCA | -0.0129
GATGATAC | 0.127
GGGAAGAA | -0.0773
AAGCGTCC | -0.0893
ACGTAACA | 0.386
ACGCCGTA | 0.349
CGGTATGC | -0.111
AAGATGTA | 0.169

Sequence | PBM E-score
AATTTACG | 0.296
GCATAATA | 0.227
TAACGTCA | 0.489
ACTCGTGC | -0.103
GATATTAA | 0.201
ATTACAAC | 0.226
AAACGGCC | 0.084
CCCTAGGA | -0.295
ATAACGTC | 0.38
AACGTACC | -0.185
AATGCGGC | 0.266
GCTAACAC | -0.00396
ATGATATA | 0.31
GGCACGCA | -0.0289
CTAACTAG | 0.0585
CACGTACC | -0.0025
GTCATCCA | 0.383
CAGCGTCA | 0.279
AGATATCA | 0.198
AGGCGGCA | 0.119
GCCAAAAC | 0.00644
GGTAATGA | 0.213
CAATACAA | 0.15
CAAACTTC | 0.177
CGTAATCC | 0.3

Sequence | PBM E-score
GCTGATAC | -0.0819
GGGCTCAA | -0.174
GAACGTTA | -0.124
GAGGCGAA | 0.0301
ATTAAAAA | 0.323
AGACGTCT | -0.207
GACGCATA | 0.315
CGCTGCGA | 0.0077
CCCGCTCA | -0.0513
ATAGTGAA | -0.00864
ATTACGTG | 0.46
ATCCGCAA | -0.0389
ATCATTGC | 0.188
ATCCAATA | 0.222
GATGTAAC | 0.341
ACATCTGC | -0.0513
ATGATCAT | 0.198
ACTGATAT | 0.109
ATCACCAC | 0.244
CACGAAAA | 0.247
CTAGTCAA | -0.127
CAGACCCC | -0.316
CCGCGCGC | 0.151
GGACGGCA | 0.25
GGAAGTCA | -0.14

Sequence | PBM E-score
AAATGGCC | -0.0934
CGATTACG | 0.349
AGTGCGTC | 0.104
CCTGCTTA | -0.0696
GCCGCGGA | 0.0146
ACACGTAT | 0.238
AACGCACG | 0.179
CCTCTCCC | -0.367
GAATGACA | 0.259
AACAAATT | 0.32
AATCCAAT | 0.139
GACGTACC | 0.349
TAATTTAA | 0.287
ATCACGTG | 0.135
ACTATATG | 0.0805
CAGGCGTC | -0.00038
ATCTGGGA | -0.197
CAAACTTG | -0.0352
ATTGGCAG | -0.165
